# In PubChem BioAssay:
# Test: Wnt pathway potentiators raising nuclear beta-catenin – imaging, WNT3A-conditioned medium, mouse C2C12, NPC library, primary screen (AID 1117326); note: reference of the scale not given here
# Details: stimulation, at 2 µM, stronger effect = higher value
row,Structure (SMILES),nuclear beta-catenin stimulation
1,O=C(O)c1cc(O)c(O)c(O)c1,-0.2%
2,Cc1c(C(N)=O)cc([N+](=O)[O-])cc1[N+](=O)[O-],-0.9%
3,Nc1ccc(S(=O)(=O)Nc2ccc(Cl)nn2)cc1,4.5%
4,CCCc1cc(C(N)=S)ccn1,2%
5,CCCCC(CC)CN1CN(CC(CC)CCCC)CC(C)(N)C1 (stereo unspecified),3.6%
6,C[N+]12CCC(CC1)C(OC(=O)C(O)(c1ccccc1)c1ccccc1)C2 (stereo unspecified),1.9%
7,C=CCSCC1Nc2cc(Cl)c(S(N)(=O)=O)cc2S(=O)(=O)N1 (stereo unspecified),0.6%
8,Oc1c(Cl)cc(Cl)cc1Sc1cc(Cl)cc(Cl)c1O,1.5%
9,CCOc1ccc(Cc2nccc3cc(OCC)c(OCC)cc23)cc1OCC,7.1%
10,O=C1C(O)=C(O)C(=O)C(O)=C1O,0.7%
11,Oc1ccc(Cl)c2cccnc12,2.1%
12,COc1ccc(C2C(=O)c3ccccc3C2=O)cc1,1.4%
13,C[C@@](Cc1ccc(O)c(O)c1)(NN)C(=O)O,-0.3%
14,O=C(O)c1ccccc1OP(=O)(O)O,2.9%
15,Nc1ccc(N=Nc2ccccc2)c(N)n1,3.5%
16,C=CCc1ccc(O)c(OC)c1,4.6%
17,COc1ccc(-c2cc(C(F)F)nn2-c2ccc(S(N)(=O)=O)cc2)cc1F,0.7%
18,Cc1c(NC(=O)c2cccnc2)c(=O)n(-c2ccccc2)n1C,1.7%
19,COc1ccc2cc1Oc1ccc(cc1)C[C@H]1c3c(cc4c(c3Oc3cc5c(cc3OC)CCN(C)[C@@H]5C2)OCO4)CCN1C,7.1%
20,CN1CCCN=C1COC(=O)C(O)(c1ccccc1)C1CCCCC1 (stereo unspecified),1.9%
21,O=C(OCC(O)CO)c1ccccc1Nc1ccnc2cc(Cl)ccc12 (stereo unspecified),-0.3%
